A selection: hits, their analogues and other compounds. The true share with any hit is near 19%.
DT40 TDP1 no CPT: qHTS for Inhibitors of human tyrosyl-DNA phosphodiesterase 1 (TDP1): qHTS in cells in absence of CPT | Potency, µM (doses to about 46.2 µM), most hits filed as inhibitors | hit rate 15% among 420,000 | AID 686978, 2013 | DT40 Tdp1-/- hTDP1 cells, no CPT, ATP luminescence, 48 h; note: nearly all actives have a fitted effect of over 55% in size
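Seeded 400 DT40-hTDP1 cells/well (vehicle DMSO, no 20 nM CPT); pinned compounds; ≥48 hr at 37 °C; CellTiter-Glo luminescence as viability measure.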
HT1080-NT tox: kills 2HG-producing HT-1080-NT fibrosarcoma cells. HT-1080-NT fibrosarcoma viability, CellTiter-Glo ATP luminescence, 48 h. AID 686970. Potency, µM (doses to about 46.1 µM), usual class: cytotoxic. hit rate 1.6% among 360,000;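 note: NT is the 2HG producing partner of a matched IDH1 knockdown line; nearly all actives have a fitted effect of over 55% in size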
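Compounds were tested in concentration-response format on HT-1080-NT cells for 48 hours at 37 degrees C. Cell viability came from CellTiter-Glo luminescence; curves were classified by r2, response magnitude and activity.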
TDP1 cell CPT: DT40-hTDP1 cell growth loss with CPT. chicken DT40 Tdp1-/-;hTDP1 cells + 20 nM CPT, ATP luminescence, 48 h. Potency, µM (titrated, usually from 46.2 µM), hits mostly inhibitors. hit rate 12% among 420,000. AID 686979; note: nearly all actives have a fitted effect of over 55% in size
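Chicken DT40 Tdp1-/- cells stably complemented with human TDP1 were seeded at 400 cells/well in medium containing 20 nM camptothecin, exposed to pin-transferred compounds, and grown at 37 °C for at least 48 hr. Viability was read as ATP luminescence.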
IL-1B inflam inh: inflammasome signaling inhibition, IL-1 beta readout; THP-1 LPS/ATP IL-1B secretion, AlphaLISA, 16 h; hits give low values; hit rate 4.7% among 360,000; activity change, % at 57.5 µM; in the data active = activity change below about -50%; inconclusive = mostly about -30% to -49%
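THP-1 cells pretreated 1 hr with compounds (up to 57.5 uM final), then stimulated with LPS (250 ng/mL final) plus ATP (1.25 mM final); secreted IL-1B measured by AlphaLISA after 16 hr, decreased signal indicating inhibition.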
HT1080 IDH1KD tx: HT-1080 IDH1 knockdown cell toxicity (counter line); HT-1080 IDH1 knockdown viability, ATP luminescence, 48 h; AID 686971; hit rate 2% among 360,000; Potency, µM (top dose mostly 46.1 µM), usual class: cytotoxic
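IDH1KD HT-1080 cells, 750/well, RPMI + 5% FBS; compound pinned after 2 h settling; 48 h, 37 °C; CellTiter-Glo luminescence; % activity normalised to DMSO and no-cell wells; curves fitted, classed by r2 and efficacy.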
Hits are given with their value; 0 = inactive; ? = inconclusive; - = not tested or not shown; [ ] = remark or other dose. Unless noted, calls come from the whole dose curve; as a rule, active = well fitted curve in the direction sought with a large enough effect; inconclusive = small, poorly fitted or top-dose-only effect, or another doubt; inactive = no such curve, though single readings can be large; an effect the other way counts as inactive or inconclusive.

SMILES | DT40 TDP1 no CPT | HT1080-NT tox | TDP1 cell CPT | IL-1B inflam inh | HT1080 IDH1KD tx
Cc1csc(NC(=O)c2cc3c(s2)CCCC3)n1 | 11.6µM | 0 | ? | 0 | 0
C(=N\Nc1ccccn1)/c1ccc2c(c1)OCCO2 | ? | 0 | 0 | -69.2 | 0
COc1cccc(-c2nc(CS(=O)(=O)CC(=O)NCCCN3CCOCC3)c(C)o2)c1 | 0 | 0 | 0 | -77.1 | 0
COc1ccc(/C(C)=N/NC(=O)c2cc(-c3cccnc3)nc3ccccc23)cc1 | 0 | 0 | 0 | 0 | 0
Clc1ccc(-c2nn3c(-c4ccccc4)nnc3s2)cc1 | 0 | 0 | ? | 0 | 0
CN(C(=O)CSc1nc(-c2ccccc2)cn1N)C(c1ccccc1)c1ccccc1 | 26µM | ? | 21µM | ? | ?
COCCNc1nc(Nc2ccccc2Cl)c2sccc2n1 | 23.1µM | ? | ? | 0 | ?
Cc1[nH]c(C)c(S(=O)(=O)N2CCCCC2)c1C(=O)N1CCCCC1 | 0 | 0 | 0 | 0 | 0
C[C@H](c1ccccc1)N1C[C@H](COCc2ccccc2)Oc2cc(N3CC[C@H](O)C3)ccc2S1(=O)=O | ? | ? | ? | 0 | ?
COc1ccc(NS(=O)(=O)c2cc(C)ccc2NC(=O)c2cc(C)oc2C)cc1 | 0.58µM | 0.58µM | 0.92µM | 0 | 0.92µM
CC1CN(CC(=O)NCC2(N3CCOCC3)CCCC2)Cc2cc(Cl)ccc2O1 (stereo not drawn) | ? | - | 0[9.04 µM] | - | -
COc1ccc(CNC(=O)Cc2c(C)c3cc4c(C)coc4cc3oc2=O)cc1 | 0 | - | 0 | - | -
COc1cccc(C(C)NC(=S)NCc2ccc(Cl)cc2)c1 (stereo not drawn) | 0 | 0 | 0 | 0 | 0
O=C(c1ccccc1)N1CCC(c2nc3c(nnn3Cc3ccccc3Cl)c(=O)[nH]2)CC1 | 0 | ? | 0 | 0 | ?
O=C1C=C(OCCF)CC(c2ccccc2C(F)(F)F)O1 (stereo not drawn) | 0 | 0 | 0 | 0 | 0
O=C1CCCCC1CCc1ccncc1 (stereo not drawn) | 0 | 0 | 0 | 0 | 0
O=C1Cc2c([nH]c3ccc(Br)cc23)-c2ccccc2N1 | ? | 0 | ? | -97 | ?
Cc1[nH]c2ccccc2c1/C=N/Nc1nc(N2CCCCC2)nc(N2CCCCC2)n1 | ? | 0 | ? | 0 | 0
COc1ccc(CCNC(=O)c2ccc3c(c2)N(Cc2ccc(Cl)cc2)C(=O)c2ccccc2S3)cc1OC | 16µM | - | ? | - | -
C=CCSc1nc(N)c(C(=O)Nc2ccccc2)cc1C#N | 0 | 0 | 0 | 0 | 0
COc1cc2c(NC3CCN(C)CC3)nc(N3CCCN(C)CC3)nc2cc1OCCOCCN(C)C | 0 | - | ? | - | -
CN(Cc1cccc(-n2cccn2)c1)Cc1cn(C)nc1-c1ccccc1F | ? | 0 | ? | 0 | 0
Cc1c(OCC(=O)N(C)C)ccc2c3c(c(=O)oc12)CCCCC3 | ? | 0 | 0 | 0 | 0
COc1cccc(NC(=O)c2cnc(SCC(=O)NCc3ccc4c(c3)OCO4)n(C)c2=O)c1 | 12µM | 0 | 21µM | 0 | 0
Cc1ccccc1OCC(=O)N(Cc1ccco1)c1c(N)n(Cc2ccccc2)c(=O)[nH]c1=O | 0 | 0 | 0 | 0 | 0
SMILES | DT40 TDP1 no CPT | HT1080-NT tox | TDP1 cell CPT | IL-1B inflam inh | HT1080 IDH1KD tx
COc1cc(OC)cc(C(=O)Nn2cc(C(=O)Nc3ccccc3F)c3ccccc3c2=O)c1 | ? | 0 | 23µM | 0 | 0
COCC(=O)N/N=C/c1c(C)[nH]n(-c2ccccc2)c1=O | 16µM | 0 | 18µM | 0 | 0
O=C(O)c1cccc(NS(=O)(=O)c2ccc3c(c2)C(=O)c2ccccc2C3=O)c1 | 0 | 0 | 0 | 0 | 0
COc1cccc(NC(=O)C2C3C=CC(O3)C2C(=O)NCc2cccnc2)c1 (stereo not drawn) | 0 | 0 | ? | 0 | ?
COc1ccc(/C=C/C(=O)OCCC(C)C)cc1 | 0 | - | 0 | - | -
CCOC(=O)C1(Cc2cccc(F)c2)CCN(Cc2nc(CC)[nH]c2C)CC1 | 23µM | ? | ? | -55 | 0
Cc1nc(N2CCN(S(=O)(=O)c3ccccc3C#N)CC2)c2c(-c3ccccc3)csc2n1 | 13µM | 0 | ? | 0 | 0
Cc1ccc(S(=O)(=O)/N=C2\C=C(Nc3cccc(C(=O)O)c3)C(=O)c3ccccc32)c(C)c1 | ? | 10µM | ? | -104 | 6.5µM
Cc1ccc(F)cc1C(=O)N1CCCC(c2cc(C(=O)Nc3ccccc3Cl)no2)C1 (stereo not drawn) | 20.6µM | ? | ? | 0 | 0
CCC/C=C/c1ccc(CN2C(CC(C)C)C(=O)N(Cc3cn(CCC4OCCCO4)nn3)CCS2(=O)=O)cc1 (stereo not drawn) | 23.1µM | 0 | ? | ? | ?
Cc1ccc(NC(=O)Cn2c(=O)n(CC(=O)NCCc3ccccc3)c(=O)c3ccccc32)cc1 | 0 | - | 0 | - | -
COc1ccc(CCNC(=O)C(=O)NCC(c2cccs2)S(=O)(=O)c2ccc(F)cc2)cc1 (stereo not drawn) | 23µM | - | ? | - | -
O=C(CSc1nc2ccccc2nc1Cc1ccc(Cl)cc1)N1CCc2ccccc21 | 0 | - | 0 | - | -
Cc1ccc(NC(=O)C2C(C(=O)O)C3C=CC2C32CC2)cc1 (stereo not drawn) | 0 | 0 | 0 | 0 | 0
C=CCn1c(SCC(=O)N2CCN(C(=O)OCC)CC2)nc2c([nH]c3ccccc32)c1=O | 16µM | 0 | ? | 0 | 0
